Values without a mark were called inactive. Records with an inconclusive call do not appear. A call without a number means that no potency is given here. Calls of active or inactive are those of the source. Calls come from the whole dose curve; as a rule, active = well fitted curve in the direction sought with a large enough effect; inconclusive = small, poorly fitted or top-dose-only effect, or another doubt; inactive = no such curve, though single readings can be large; an effect the other way counts as inactive or inconclusive. *1 amine or outer side, *2 acyl side, *3 side chain or, on linkers, in order; H or OH if unused. Where a SMILES comes first, the peptide text is derived from it. [ ]: non-standard residue; d: D form. X13 = O=C(C(CC(O)CO)O[*:1])[*:2]; NMeV = CN[CH](C(=O)O)C(C)C; NMeA = CN[CH](C)C(=O)O; βAla = NCCC(=O)O
Experiments:
[1] = tested on: Nanoluciferase (engineered Oplophorus gracilirostris luciferase); experiment: Primary Nanoluciferase (NLuc) qHTS assay for identification of artifact compounds. (AID 1845222);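 note: NLuc secreted into diluted conditioned medium of S16 cells; series mostly up to about 54 µM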
Outline: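 Using secreted nanoluciferase in S16 culture medium (0.22 um filtered, 1:55 dilution), compounds were preincubated 15 min at RT. Signal was generated with Nano-Glo reagent (1:100) over 5 min.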

[2] = Primary redox qHTS assay for identification of artifact compounds. (AID 1845223)
Outline: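 Amplex Red (25 uM) and HRP (250 mU/mL) in HBSS, with compounds for 15 min, then 250 uM DTT for 30 min, room temperature, dark. Fluorescence 525/598 nm read; normalized to DMSO and 10 uM DA3003; Hill fit.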

Structure (SMILES) | Potency [1] | Potency [2] | activity, negative = inhibition [1] | redox activity (% of DA3003) [2]
CC1CC(=O)[C@]2(O)C(C(=O)OCCc3ccc(O)cc3)=CO[C@@H](O[C@@H]3O[C@H](CO)[C@@H](O)[C@H](O)[C@H]3O)[C@H]12 (some centres not stated) | inactive | inactive | – | –
O=C(/C=C/c1ccc(O)cc1)O[C@H]1[C@H](OC2CCCCC2O)O[C@H](CO)[C@@H](O)[C@@H]1O (some centres not stated) | inactive | inactive | – | –
C[C@]12CCC[C@](C)(C(=O)O)C1CCC13CC(CO)C(CCC12)C3 (some centres not stated) | inactive | inactive | – | –
CC1(C)[C@@H]2CC=C(CO[C@@H]3O[C@H](CO[C@@H]4OC[C@H](O)[C@H](O)[C@H]4O)[C@@H](O)[C@H](O)[C@H]3O)[C@H]1C2 | inactive | inactive | – | –
C/C=C/C=C/C(O)=C1/C(=O)[C@]2(C)C3/C(=C(O)/C=C/C=C/C)C(=O)C4(C)C1[C@]1(C)O[C@@]4(O)[C@@]3(C)O[C@@]12O | inactive | inactive | – | –
CC1(C)CC[C@]2(C(=O)O[C@@H]3O[C@H](CO)[C@@H](O)[C@H](O)[C@H]3O)[C@H](O)C[C@]3(C)C(=CCC4[C@@]5(C)CC[C@H](O[C@@H]6OC[C@@H](O)[C@H](O)[C@H]6O)[C@@](C)(C(=O)O)C5CC[C@]43C)[C@@H]2C1 (some centres not stated) | inactive | inactive | – | –
C=C1C[C@]23C[C@@]1(O)CC[C@H]2[C@@]12C=C[C@H](O)[C@@](C)(C(=O)O1)[C@H]2[C@@H]3C(=O)O | inactive | inactive | – | –
NC(=O)[C@H](Cc1ccccc1)NC(=O)[C@H](CCCN=C(N)N)NC(=O)C12CC3CC(CC(C3)C1)C2 | – | – | 3.23% [at 11.6 µM] | -2.26% [at 11.5 µM]
CC1CCC2(C(=O)O)CCC3(C)C(=CCC4C5(C)C[C@@H](O)[C@@H](O)C(C)(CO)C5CCC43C)C2C1(C)O (some centres not stated) | inactive | inactive | – | –
C[C@@H]1CC[C@]2(C(=O)O[C@@H]3O[C@H](CO[C@@H]4O[C@H](CO)[C@@H](O[C@@H]5O[C@@H](C)[C@H](O)[C@@H](O)[C@H]5O)[C@H](O)[C@H]4O)[C@@H](O)[C@H](O)[C@H]3O)CC[C@]3(C)C(=CCC4[C@@]5(C)C[C@@H](O)[C@H](O)[C@@](C)(CO)C5CC[C@]43C)C2[C@H]1C (some centres not stated) | – | – | 0% [at 11.6 µM] | 3.39% [at 11.5 µM]
CC(O)CCc1ccc(O[C@@H]2O[C@H](CO)[C@@H](O)[C@H](O)[C@H]2O)cc1 (some centres not stated) | inactive | inactive | – | –
COc1cc2c(cc1OC)N1C(=O)C[C@@]34C=CC[N@+]5([O-])CC[C@H]2[C@H](CC3)[C@@]145 | inactive | inactive | – | –
C[C@H]1[C@H](C)CC[C@]2(C(=O)O)CC[C@]3(C)C(=CCC4[C@@]5(C)C[C@@H](O)[C@H](O)C(C)(C)C5CC[C@]43C)[C@H]12 (some centres not stated) | inactive | inactive | – | –
C/C=C(\C)C(=O)OC[C@H]1O[C@@H](O[C@H]2[C@@H](O[C@H]3O[C@H](CO)[C@@H](O)[C@H](O)[C@H]3O[C@@H]3O[C@H](CO)[C@@H](O)[C@H](O)[C@H]3O)O[C@H](COC(=O)/C(C)=C/C)[C@@H](O)[C@@H]2O)[C@H](O)[C@@H](O)[C@@H]1O | – | – | -0.032% [at 11.6 µM] | -4.48% [at 11.5 µM]
C[C@@H]1O[C@@H](OC[C@H]2O[C@@H](OCc3ccccc3)[C@H](O)[C@@H](O)[C@@H]2O)[C@H](O)[C@H](O)[C@H]1O | inactive | inactive | – | –
C/C(=C\CC[C@H](CO)[C@@H]1CC[C@]2(C)C3=C(CC[C@@]12C)[C@@]1(C)CCC(=O)C(C)(C)C1CC3)C(=O)O (some centres not stated) | inactive | inactive | – | –
CC(=O)C1CCC(=O)N1Cc1ccccc1 (configuration not stated) | inactive | inactive | – | –
CCC(C)C1NC(=O)C2CCCN2C(=O)C(CC(O)CO)OC(=O)CCNC(=O)C(C)N(C)C(=O)C(C(C)C)N(C)C1=O (configuration not stated) (cyclo([X13]PI[NMeV][NMeA][βAla]); configuration not given here) | inactive | inactive | – | –
C=C(CCO)C(=O)OCC1OCC(OC(=O)C(=C)CCO[C@@H]2O[C@H](COC(=O)C(=C)CCO[C@@H]3O[C@H](CO)[C@@H](O)[C@H](O)[C@H]3O)[C@@H](O)[C@H](O)[C@H]2O)C(O)C1O (some centres not stated) | inactive | inactive | – | –
CC1=C2CC(C)(C)CC2C(O)C2=C(C1)C(=O)OC2O (configuration not stated) | inactive | inactive | – | –
CC(=O)O[C@@H]1[C@H](O[C@@H]2O[C@H](CO)[C@@H](O)[C@H](O)[C@H]2O)[C@@H](O[C@@H]2O[C@@H](C)[C@H](O)[C@@H](O[C@@H]3O[C@H](CO)[C@@H](O)[C@H](O)[C@H]3O)[C@H]2O)[C@H](OC(=O)[C@]23CCC(C)(C)C[C@H]2C2=CCC4[C@@]5(C)C[C@H](O)[C@H](O[C@@H]6O[C@H](C(=O)O)[C@@H](O)[C@H](O)[C@H]6O)[C@@](C)(C(=O)O)C5CC[C@@]4(C)[C@]2(C)CC3)O[C@@H]1C (some centres not stated) | – | – | 4.94% [at 11.6 µM] | -2.45% [at 11.5 µM]
COc1c2cc(c(O)c1OC)CCCCC(O)CCc1ccc(O)c-2c1 (configuration not stated) | inactive | inactive | – | –
CNc1nc(Nc2cn(C(C)(C)C#N)nc2C)ncc1C(F)(F)F | inactive | inactive | – | –
CC1=C(CO)C2(C)CCCC(C)(C)C2C(O)C1O (configuration not stated) | inactive | inactive | – | –
CC(C)[C@](O)(c1ccc2cc(OC(F)F)c(OC(F)F)cc2c1)c1cn[nH]n1 | inactive | inactive | – | –
C[C@@H](CC[C@@H]1[C@@]2(C)CCCC(C)(C)C2CC[C@@]1(C)O)CC(=O)O (some centres not stated) | inactive | inactive | – | –
